Screen size: about 48,000 compounds; about 450 (0.94%) were called active. Not shown: some 19% with an inconclusive outcome. The full list was thinned out, with actives kept by preference. Values without a mark were called inactive. Calls follow the shape of the dose curve; as a rule, active = well fitted inhibition curve with a large enough effect; inconclusive = small, poorly fitted or top-dose-only effect; inactive = no such curve, though single readings can be large or run the other way.
Potency is read from the fitted curve at half-maximal effect.

The nature of this assay: Primary qHTS for Identification of Small Molecule Inhibitors of Huntingtin Promoter Activity. Also: nearly all actives have a fitted effect of over 50% in size. The following applies: HEK293 HTT promoter firefly luciferase reporter (activity 0% = vehicle and -100% = no light), 24 h; series mostly up to 57.5 µM; activity change, negative = inhibition: at the top concentration. The source says:
Assay Provider: Russell L. Margolis M.D.
Department Neurology, Johns Hopkins University School of Medicine, Baltimore, MD
Huntington's Disease (HD) is a neurodegenerative disorder caused by a CAG repeat expansion in exon 1 of huntingtin (HTT). While there are currently no disease-modifying treatments for HD, recent efforts have focused on development of nucleotide-based therapeutics to lower HTT expression. As an alternative to siRNA or oligonucleotide methods, we hypothesized that suppression of HTT expression might be accomplished by small molecules that either (1) directly decrease HTT expression by suppressing HTT promoter activity or (2) indirectly decrease HTT expression by increasing the promoter activity of HTT-AS, the gene antisense to HTT that appears to inhibit expression of HTT.
We developed and employed a high throughput screen for modifiers of HTT and HTT-AS promoter activity using luminescent reporter HEK293 cells; of the 52,041 compounds tested, we identified 898 replicable hits. We used a rigorous stepwise approach to assess compound toxicity and the capacity of the compounds to specifically lower huntingtin protein in 5 different cell lines, including HEK293 cells, HD lymphoblastoid cells, mouse primary neurons, HD iPSCs differentiated into cortical-like neurons, and HD hESCs. We found no compounds which were able to lower huntingtin without lowering cell viability in all assays, though the potential efficacy of a few compounds at non-toxic doses could not be excluded.
SEQUENCE No. (1, 2, 3, etc.); […] (e.g., Cells, Incubation, Reagent, etc.); VALUE and DESCRIPTION.
1; Reagent; 4 uL; 2,500 Hek293 luciferase reporter cells per wells
3; Compound; 23 nL; Control inhibitor / compound library
5; Reagent; 2.5 uL; Firefly Luc reagent; Dual-Glo Luciferase Reporter Assay System (Promega)
6; Time; 10 min; room temperature incubation
7; Detection; Luminescence; FLuc
NOTES (numbers refer to sequence above)
1; High-throughput screening, measuring luminescence from a Hek293 luciferase reporter, was performed in 1,536 well white-walled tissue-culture treated plates. 2,500 cells were plated in 4 µL of Opti-MEM per well using a Multidrop Combi Reagent Dispenser (ThermoFisher).
2; Assay plates were cultured for 24 hours.
3; Control inhibitor (PTC124; final concentration of 50 uM) and compound library (at final concentrations of 460 nM - 57.5 uM) were added to the assay plate using the Kalypsis Pintool Robotic System equipped with 1536 pinheads.
4; Cells were then incubated for 24 hours at 37 degrees C prior to luminescence measurements.
5; In all cases, luminescence was measured using the Dual-Glo Luciferase Reporter Assay System (Promega) following the manufacturer's instructions.
6; Room temperature incubation.
7; Luminescence signal was obtained using the PerkinElmer ViewLux plate reader. Results were normalized to vehicle control (0% activity) and zero RLU (-100% activity).
(In qHTS, concentration-response curves come from the screen itself.)
As to `CCOC(=O)c1ccc(NC(=O)C2CC(=O)N(c3ccc(C(C)C)cc3)C2)cc1` (stereo unspecified), the “activity change, negative = inhibition” value is 4.03%.
As to `O=C(c1ccc2c(c1)N(Cc1ccccc1)C(=O)c1ccccc1S2(=O)=O)N1CCCC1`, the “activity change, negative = inhibition” value was -7.16%.
Still for that read-out and setting: next, `Cc1ccc2c(c1)N(C(=O)Nc1ccc(Br)cc1F)CCO2`: -0.729%; `CCCN(CCC)CCNC(=O)Cn1cnc2sc(C)c(S(=O)(=O)N3CCC(C)CC3)c2c1=O`: -16.4%.
Same read-out and setting: in the case of `Cc1ccc(-c2noc(CSc3nnc(-c4ccc(Cl)cc4)n3C)n2)cc1` it was -27.1%; in that of `COc1ccc(Cn2ccc3nc(C)c(C(=O)Nc4ccc(C)c(F)c4)cc3c2=O)cc1`, -9.53%.
The same measure, in the same setting: in the case of `COc1ccc(-c2noc(CSc3nc(C)cc(=O)[nH]3)n2)cc1OC` it was -20.2%; in that of `Cc1cccc(C(=O)NCCc2nc3ccccc3n2Cc2ccccc2Cl)c1`, 0.0337%; in that of `CSc1nc(-c2ccc(F)cc2)nc2c1Cc1c(CO)cnc(C)c1O2`, -12.1%.
In the case of `Cc1cc(-c2ccc(C)c(S(=O)(=O)N3c4ccccc4CC3C)c2)on1` (stereo unspecified), the Potency is 14.1 µM (active).
Consider `CCOc1ccc(C2CC(=O)c3c([nH]c(C(=O)OCc4ccccc4)c3C)C2)cc1` (stereo unspecified), for which the “activity change, negative = inhibition” value was -27.8%.
On to `CC(=O)c1cccc(Nc2ccc3cc(S(=O)(=O)N4CCC(C)CC4)ccc3n2)c1`, for which the “activity change, negative = inhibition” value is -11.7%.
Take `Cc1ccc(CCNC(=O)c2ccc(CS(=O)(=O)Cc3cccc(C)c3)o2)cc1`: the “activity change, negative = inhibition” value is -25.6%.
Same read-out and setting: next, `Cc1cc(NC(=O)CSc2ncc(C(=O)Nc3ccc(Cl)cc3)c(=O)n2C)no1`: -1.72%.
As for `O=C(Cn1c(-c2cccs2)cc2ccccc21)NCCc1ccc(Cl)cc1`, the “activity change, negative = inhibition” value was -23.6%.
Same read-out and setting: in the case of `Cc1cccc(N2CCN(C(=O)c3oc(=O)c4ccccc4c3-c3ccccc3)CC2)c1C` it was -9.19%; in that of `CCOC(=O)c1c(C)oc2nc(C)nc(Nc3ccc(CC)cc3)c12`, -7.44%.
As to `CCCCNc1ccc(-c2nc(-c3ccncc3)no2)cc1[N+](=O)[O-]`, the “activity change, negative = inhibition” value is 0.996%.
On the same count and under the same terms, in the case of `Cc1c(C(=O)N(C)C)sc2c1c(=O)n(-c1ccc(F)cc1)c(=O)n2CC(=O)N(C)c1ccccc1` it was -16.9%; in that of `COc1ccc(CCNC(=O)c2ccc3c(c2)sc2nc(-c4ccc(C)cc4)cn23)cc1OC`, 0.069%.
The same measure, in the same setting: in the case of `O=C(Nc1ccc2nc(SCC(=O)N3CCc4ccccc43)sc2c1)c1ccccc1F` it was -3.2%; in that of `CCOc1ccc(NC(=O)C2CCN(S(=O)(=O)c3cc(-c4noc(C)n4)ccc3C)CC2)cc1`, -10.5%.
Take `CC(C)(C)OC(=O)N1CCC(c2c(C(=O)NCc3ccccn3)cnn2-c2ccc(F)cc2)CC1`: the “activity change, negative = inhibition” value is -10.4%.
Still for that read-out and setting: next, `Cc1c(C(=O)Nc2cccc(Cl)c2)oc2ccc(S(=O)(=O)N3CCOCC3)cc12`: -4.7%.
On the same count and under the same terms, in the case of `Cc1ccccc1CS(=O)(=O)CC1Nc2ccc(C(=O)NCc3ccc(Cl)cc3)cc2NC1=O` (stereo unspecified) it was -18.8%.
With `O=C(c1ccc(Cl)cc1)n1nc(-c2cccnc2)nc1NCc1ccc(F)cc1`, the “activity change, negative = inhibition” value is -12.9%.
For the compound `CCc1nn(CCCC(=O)NC(C)c2ccccc2)c(=O)c2cc3occc3n12` (stereo unspecified), the “activity change, negative = inhibition” value is -11%.
Turning to `CCOc1ccc(C(NC(=O)c2cc(OC)c(OC)c(OC)c2)c2cc(Cl)c3cccnc3c2O)cc1` (stereo unspecified), the Potency is 3.55 µM (active).
Take `Cc1ccccc1-c1nc(CS(=O)(=O)CC(=O)NC(C)c2ccccc2)c(C)o1` (stereo unspecified): the “activity change, negative = inhibition” value is -27.7%.
On to `CCc1ccc(NC(=O)N2CCN(C(=O)c3nsc4ccccc34)CC2)cc1`, for which the “activity change, negative = inhibition” value was -28.2%.
Same read-out and setting: next, `O=C(Nc1cccc(-c2nc3ccccc3o2)c1)c1cccc(Br)c1`: -18.9%; `COC(=O)c1ccccc1NC(=O)c1ccc2c(=O)n3c(nc2c1)CCCCC3`: 10.1%.
For the compound `COc1cc(NS(=O)(=O)c2ccc3c(c2)OCC(C(=O)N2CCCC2)O3)cc(OC)c1` (stereo unspecified), the Potency is 14.1 µM (active).
In the case of `CCOc1cccc2sc(N3CCN(C(=O)C4CC4)CC3)nc12`, the “activity change, negative = inhibition” value was -10.1%.
Still for that read-out and setting: next, `O=C(Cn1cnc2c(oc3ccccc32)c1=O)Nc1ccc(OC(F)(F)F)cc1`: 0.986%; `CCCCCn1c(=O)[nH]c2cc(C(=O)Nc3cc(C)cc(C)c3)ccc2c1=O`: -2.81%.
Still for that read-out and setting: next, `CCn1cc(C(=O)NCCc2ccccc2)c(=O)c2cc(S(=O)(=O)N3CCCCCC3)ccc21`: -17.5%.
Take `CCc1ccccc1NC(=O)c1ccc2nc(CCc3ccccc3)oc2c1`: the “activity change, negative = inhibition” value was 0%.
Consider `O=C(NCc1ccccc1)c1ccc2c(c1)nc1n2CCCCC1`, for which the “activity change, negative = inhibition” value is 18.7%.
For the compound `Cc1ccc2c(=O)c(C(=O)c3ccc(Cl)cc3)cn(CC(=O)NC3CCCCC3)c2n1`, the “activity change, negative = inhibition” value is 12.6%.
With `CCc1ccc(NC(=O)CN2CCSc3ccc(S(=O)(=O)N4CCCC4)cc32)cc1`, the Potency was 31.6 µM (active).
On to `Cc1cccc(CSc2nc3ccncc3n2Cc2ccc(C(=O)O)cc2)c1`, for which the “activity change, negative = inhibition” value was 4.83%.
On the same count and under the same terms, in the case of `Cc1ccc(Cl)cc1N(C)C(=O)Cn1nc(Cc2cccnc2)c2ccccc2c1=O` it was -22%.
Still for that read-out and setting: in the case of `COc1ccc(C(=O)NCC(c2ccc(N(C)C)cc2)N2CCc3ccccc32)c(OC)c1` (stereo unspecified) it was -17.2%.
On the same count and under the same terms, in the case of `CCOc1ccc(NC(=O)C(CC(C)C)N2Cc3ccccc3C2=O)cc1` (stereo unspecified) it was -25.6%.
As for `CCOc1ccc2nc(N3CCC(C(=O)Nc4cc(C)ccc4C)CC3)sc2c1`, the “activity change, negative = inhibition” value is 45.7%.

Values taken from PubChem BioAssay AID1508623 (National Center for Advancing Translational Sciences (NCATS), 2021).
